Source: the supplement of paper PMC11732987, “Enantioselective OTUD7B fragment discovery through chemoproteomics screening and high-throughput optimisation” (Communications Chemistry, 2025)

Columns and labels:
Assay in all cases: log2 ratio of Biotin-Ahx-Ub-VS probe labelling (fragment/DMSO); higher = less target engagement (more negative = stronger competition), active = hit call of the paper (q ≤ 0.05, log2 ratio ≤ -1)
Conditions in all cases: compound concentration: 200 uM; treatment time: 3 h
[1] = target: USP34 (UniProt Q70CQ2)
Chain of USP34 (Q70CQ2 whole entry, the tested form may be a part): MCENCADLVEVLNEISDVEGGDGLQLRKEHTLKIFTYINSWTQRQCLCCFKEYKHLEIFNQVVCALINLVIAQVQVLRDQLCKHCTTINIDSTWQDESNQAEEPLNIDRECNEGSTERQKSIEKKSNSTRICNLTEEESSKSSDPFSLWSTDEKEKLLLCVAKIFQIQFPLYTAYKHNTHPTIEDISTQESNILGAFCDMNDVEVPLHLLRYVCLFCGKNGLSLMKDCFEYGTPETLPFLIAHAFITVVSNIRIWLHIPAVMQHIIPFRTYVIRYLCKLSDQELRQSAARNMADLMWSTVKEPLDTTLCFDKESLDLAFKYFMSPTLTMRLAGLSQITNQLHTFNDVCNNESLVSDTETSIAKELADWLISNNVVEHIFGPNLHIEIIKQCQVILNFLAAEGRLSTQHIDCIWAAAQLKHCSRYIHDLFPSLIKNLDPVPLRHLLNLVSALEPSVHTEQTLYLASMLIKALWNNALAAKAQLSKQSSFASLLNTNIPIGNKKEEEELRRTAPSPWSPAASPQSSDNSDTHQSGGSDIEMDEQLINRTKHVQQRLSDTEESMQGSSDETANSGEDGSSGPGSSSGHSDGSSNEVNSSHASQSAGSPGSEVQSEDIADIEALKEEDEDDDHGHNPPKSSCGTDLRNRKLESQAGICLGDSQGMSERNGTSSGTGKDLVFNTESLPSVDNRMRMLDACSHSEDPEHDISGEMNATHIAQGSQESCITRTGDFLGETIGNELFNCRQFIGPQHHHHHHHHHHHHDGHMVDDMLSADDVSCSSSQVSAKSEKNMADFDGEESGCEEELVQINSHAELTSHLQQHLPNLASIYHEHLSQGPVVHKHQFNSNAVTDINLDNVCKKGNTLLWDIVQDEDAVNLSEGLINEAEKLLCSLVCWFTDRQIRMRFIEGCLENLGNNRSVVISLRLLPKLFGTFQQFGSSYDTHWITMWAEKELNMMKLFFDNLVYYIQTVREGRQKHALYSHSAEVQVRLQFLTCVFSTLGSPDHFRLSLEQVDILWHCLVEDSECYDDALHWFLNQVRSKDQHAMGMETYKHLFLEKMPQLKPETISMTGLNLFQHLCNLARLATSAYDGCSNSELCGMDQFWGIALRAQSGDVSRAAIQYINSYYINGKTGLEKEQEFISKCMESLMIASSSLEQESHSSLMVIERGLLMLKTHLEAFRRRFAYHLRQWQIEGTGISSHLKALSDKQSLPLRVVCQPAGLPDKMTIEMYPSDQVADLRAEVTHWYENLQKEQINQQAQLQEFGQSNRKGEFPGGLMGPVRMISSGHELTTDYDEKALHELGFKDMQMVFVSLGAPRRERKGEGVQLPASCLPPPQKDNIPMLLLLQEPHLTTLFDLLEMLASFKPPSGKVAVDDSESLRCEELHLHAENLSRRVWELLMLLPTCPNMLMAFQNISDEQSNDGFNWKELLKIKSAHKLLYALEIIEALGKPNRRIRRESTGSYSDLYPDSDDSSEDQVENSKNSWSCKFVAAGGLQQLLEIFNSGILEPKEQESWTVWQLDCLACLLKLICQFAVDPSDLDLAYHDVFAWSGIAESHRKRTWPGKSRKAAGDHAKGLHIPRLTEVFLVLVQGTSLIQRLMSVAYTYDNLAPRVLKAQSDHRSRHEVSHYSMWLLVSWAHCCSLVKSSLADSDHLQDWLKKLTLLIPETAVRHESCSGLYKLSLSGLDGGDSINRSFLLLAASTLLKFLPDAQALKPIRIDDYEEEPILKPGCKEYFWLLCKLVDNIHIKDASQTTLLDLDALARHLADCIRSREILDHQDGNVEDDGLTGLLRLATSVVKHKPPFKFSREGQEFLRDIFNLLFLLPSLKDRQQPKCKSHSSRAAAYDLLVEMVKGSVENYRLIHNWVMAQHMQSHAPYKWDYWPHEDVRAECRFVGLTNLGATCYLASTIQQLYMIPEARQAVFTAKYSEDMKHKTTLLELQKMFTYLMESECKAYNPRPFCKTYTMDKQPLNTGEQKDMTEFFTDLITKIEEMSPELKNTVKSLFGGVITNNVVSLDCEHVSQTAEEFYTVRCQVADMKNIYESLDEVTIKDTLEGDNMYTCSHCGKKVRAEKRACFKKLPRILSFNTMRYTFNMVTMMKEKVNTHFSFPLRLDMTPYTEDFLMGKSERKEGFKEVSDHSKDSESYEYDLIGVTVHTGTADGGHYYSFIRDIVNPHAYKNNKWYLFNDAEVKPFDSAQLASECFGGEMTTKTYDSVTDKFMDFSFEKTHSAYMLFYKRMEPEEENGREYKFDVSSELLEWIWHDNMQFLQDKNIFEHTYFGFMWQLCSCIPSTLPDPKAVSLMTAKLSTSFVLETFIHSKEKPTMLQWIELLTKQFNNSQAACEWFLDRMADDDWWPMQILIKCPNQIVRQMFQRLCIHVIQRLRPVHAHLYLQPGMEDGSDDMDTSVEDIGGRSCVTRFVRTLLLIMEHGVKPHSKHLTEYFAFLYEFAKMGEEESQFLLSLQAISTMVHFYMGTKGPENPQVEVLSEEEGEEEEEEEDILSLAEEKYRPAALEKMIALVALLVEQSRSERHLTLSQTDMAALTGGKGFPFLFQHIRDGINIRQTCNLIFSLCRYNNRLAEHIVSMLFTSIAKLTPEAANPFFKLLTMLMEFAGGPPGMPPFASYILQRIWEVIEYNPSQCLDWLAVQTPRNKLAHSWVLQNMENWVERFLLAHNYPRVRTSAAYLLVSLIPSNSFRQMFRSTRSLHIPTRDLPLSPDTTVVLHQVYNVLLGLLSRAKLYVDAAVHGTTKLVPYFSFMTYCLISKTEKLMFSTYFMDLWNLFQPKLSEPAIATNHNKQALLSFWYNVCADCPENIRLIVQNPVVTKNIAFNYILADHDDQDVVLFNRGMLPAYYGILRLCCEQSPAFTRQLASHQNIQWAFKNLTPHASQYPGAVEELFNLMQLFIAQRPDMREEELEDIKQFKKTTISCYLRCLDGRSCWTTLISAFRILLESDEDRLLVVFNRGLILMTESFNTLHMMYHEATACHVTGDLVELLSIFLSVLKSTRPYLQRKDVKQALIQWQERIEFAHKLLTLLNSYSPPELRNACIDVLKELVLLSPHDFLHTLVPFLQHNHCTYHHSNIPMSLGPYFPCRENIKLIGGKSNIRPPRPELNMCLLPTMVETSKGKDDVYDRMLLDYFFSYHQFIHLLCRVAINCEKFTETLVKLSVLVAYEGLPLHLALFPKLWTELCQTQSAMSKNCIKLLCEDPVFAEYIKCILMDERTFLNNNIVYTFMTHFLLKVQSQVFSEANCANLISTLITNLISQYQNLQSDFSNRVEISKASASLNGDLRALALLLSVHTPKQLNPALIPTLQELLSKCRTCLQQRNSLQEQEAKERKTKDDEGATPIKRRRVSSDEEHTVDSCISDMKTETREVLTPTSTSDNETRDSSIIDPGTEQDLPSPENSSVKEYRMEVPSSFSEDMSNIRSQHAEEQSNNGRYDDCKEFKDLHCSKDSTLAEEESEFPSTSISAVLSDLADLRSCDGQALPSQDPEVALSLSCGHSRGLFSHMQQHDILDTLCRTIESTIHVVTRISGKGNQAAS
Summary of the method: (§1)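 Labelled DUBs from HEK293T lysate were NeutrAvidin-enriched, digested with LysC and trypsin, and run by diaPASEF LC-MS/MS. Before that, each 495 µg sample in Tris/CHAPS/IGEPAL buffer with protease inhibitors was treated in triplicate with fragment at 200 µM or vehicle for 3 h, then with Biotin-Ahx-Ub-VS at 0.5 µM final for 1 h. Values are average log2 ratios of fragment over vehicle by unpaired t-test, based on global-median-normalised Spectronaut label-free quantities from proteins with ≥2 unique peptides.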

[2] = target: T1, USP36 (UniProt Q9P275)
T1 sequence (whole entry): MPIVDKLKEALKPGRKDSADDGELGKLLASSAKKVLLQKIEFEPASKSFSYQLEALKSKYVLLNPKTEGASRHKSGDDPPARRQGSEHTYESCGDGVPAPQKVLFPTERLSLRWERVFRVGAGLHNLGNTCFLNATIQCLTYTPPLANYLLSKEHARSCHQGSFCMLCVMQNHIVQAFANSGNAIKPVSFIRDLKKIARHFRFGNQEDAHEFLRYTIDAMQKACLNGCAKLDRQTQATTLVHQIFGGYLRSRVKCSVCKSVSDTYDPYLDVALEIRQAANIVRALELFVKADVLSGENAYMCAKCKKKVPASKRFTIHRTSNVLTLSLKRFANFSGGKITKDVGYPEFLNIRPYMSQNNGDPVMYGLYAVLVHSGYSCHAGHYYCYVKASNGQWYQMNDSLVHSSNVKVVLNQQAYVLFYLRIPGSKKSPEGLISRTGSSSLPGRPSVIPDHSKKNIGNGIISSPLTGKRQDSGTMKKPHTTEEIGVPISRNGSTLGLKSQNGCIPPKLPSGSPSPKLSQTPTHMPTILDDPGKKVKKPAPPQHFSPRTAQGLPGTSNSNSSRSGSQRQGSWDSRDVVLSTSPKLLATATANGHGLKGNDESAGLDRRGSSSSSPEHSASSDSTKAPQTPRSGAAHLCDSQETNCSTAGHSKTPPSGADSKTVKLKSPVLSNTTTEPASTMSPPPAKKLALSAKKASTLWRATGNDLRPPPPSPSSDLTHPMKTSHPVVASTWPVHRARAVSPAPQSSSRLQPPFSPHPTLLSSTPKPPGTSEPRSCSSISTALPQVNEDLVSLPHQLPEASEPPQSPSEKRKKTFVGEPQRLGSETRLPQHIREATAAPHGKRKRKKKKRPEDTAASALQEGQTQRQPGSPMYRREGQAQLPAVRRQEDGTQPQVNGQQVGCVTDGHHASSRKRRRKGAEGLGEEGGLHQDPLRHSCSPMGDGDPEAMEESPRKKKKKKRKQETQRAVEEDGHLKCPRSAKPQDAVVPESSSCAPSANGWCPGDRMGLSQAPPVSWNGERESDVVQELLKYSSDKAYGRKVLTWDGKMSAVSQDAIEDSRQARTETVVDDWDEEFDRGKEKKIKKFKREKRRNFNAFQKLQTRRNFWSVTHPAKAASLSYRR
Summary of the method: as §1

[3] = target: T2, USP38 (UniProt Q8NB14)
T2 sequence (whole entry): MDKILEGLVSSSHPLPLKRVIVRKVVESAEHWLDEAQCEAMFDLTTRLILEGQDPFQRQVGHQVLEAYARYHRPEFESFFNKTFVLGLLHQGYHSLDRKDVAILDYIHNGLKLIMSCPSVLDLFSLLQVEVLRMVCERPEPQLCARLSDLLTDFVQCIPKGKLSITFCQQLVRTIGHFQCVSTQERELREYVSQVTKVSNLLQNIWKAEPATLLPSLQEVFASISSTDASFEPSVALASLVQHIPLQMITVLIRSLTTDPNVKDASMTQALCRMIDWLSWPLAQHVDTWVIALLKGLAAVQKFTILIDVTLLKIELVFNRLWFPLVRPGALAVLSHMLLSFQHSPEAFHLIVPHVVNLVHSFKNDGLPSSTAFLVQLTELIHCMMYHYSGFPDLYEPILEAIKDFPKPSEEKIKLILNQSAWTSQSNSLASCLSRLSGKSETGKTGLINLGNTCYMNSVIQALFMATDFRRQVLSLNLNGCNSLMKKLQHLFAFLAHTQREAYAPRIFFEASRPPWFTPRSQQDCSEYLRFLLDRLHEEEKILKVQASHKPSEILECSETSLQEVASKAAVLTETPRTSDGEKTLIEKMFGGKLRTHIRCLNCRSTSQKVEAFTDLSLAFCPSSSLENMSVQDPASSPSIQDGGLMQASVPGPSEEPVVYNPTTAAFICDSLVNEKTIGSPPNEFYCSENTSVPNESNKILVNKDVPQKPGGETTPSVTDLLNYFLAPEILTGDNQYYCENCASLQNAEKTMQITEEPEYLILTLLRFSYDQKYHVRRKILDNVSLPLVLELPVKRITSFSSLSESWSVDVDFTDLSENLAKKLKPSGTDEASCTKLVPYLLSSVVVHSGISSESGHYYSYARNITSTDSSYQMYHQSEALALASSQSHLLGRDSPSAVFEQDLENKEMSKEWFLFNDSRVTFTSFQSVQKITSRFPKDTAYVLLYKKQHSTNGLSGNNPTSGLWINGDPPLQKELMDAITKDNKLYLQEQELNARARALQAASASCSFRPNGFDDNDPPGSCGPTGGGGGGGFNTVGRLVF
Summary of the method: as §1

[4] = target: T3, USP39 (UniProt Q53GS9)
T3 sequence (whole entry): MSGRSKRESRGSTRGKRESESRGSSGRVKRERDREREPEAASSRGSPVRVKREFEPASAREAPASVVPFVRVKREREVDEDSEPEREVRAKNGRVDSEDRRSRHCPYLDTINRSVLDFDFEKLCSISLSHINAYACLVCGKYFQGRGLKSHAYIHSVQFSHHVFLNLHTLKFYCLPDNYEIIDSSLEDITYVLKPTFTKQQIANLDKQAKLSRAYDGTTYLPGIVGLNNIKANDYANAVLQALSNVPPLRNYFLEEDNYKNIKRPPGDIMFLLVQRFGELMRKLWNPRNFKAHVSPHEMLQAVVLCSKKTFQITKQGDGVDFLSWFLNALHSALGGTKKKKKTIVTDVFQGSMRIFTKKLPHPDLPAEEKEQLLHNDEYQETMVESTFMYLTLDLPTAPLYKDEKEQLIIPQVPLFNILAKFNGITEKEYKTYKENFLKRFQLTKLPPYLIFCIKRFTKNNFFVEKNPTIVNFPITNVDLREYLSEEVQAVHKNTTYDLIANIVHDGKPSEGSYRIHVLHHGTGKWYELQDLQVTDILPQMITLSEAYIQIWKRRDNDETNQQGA
Summary of the method: as §1

[5] = target: T4, USP4 (UniProt Q13107)
T4 sequence (whole entry): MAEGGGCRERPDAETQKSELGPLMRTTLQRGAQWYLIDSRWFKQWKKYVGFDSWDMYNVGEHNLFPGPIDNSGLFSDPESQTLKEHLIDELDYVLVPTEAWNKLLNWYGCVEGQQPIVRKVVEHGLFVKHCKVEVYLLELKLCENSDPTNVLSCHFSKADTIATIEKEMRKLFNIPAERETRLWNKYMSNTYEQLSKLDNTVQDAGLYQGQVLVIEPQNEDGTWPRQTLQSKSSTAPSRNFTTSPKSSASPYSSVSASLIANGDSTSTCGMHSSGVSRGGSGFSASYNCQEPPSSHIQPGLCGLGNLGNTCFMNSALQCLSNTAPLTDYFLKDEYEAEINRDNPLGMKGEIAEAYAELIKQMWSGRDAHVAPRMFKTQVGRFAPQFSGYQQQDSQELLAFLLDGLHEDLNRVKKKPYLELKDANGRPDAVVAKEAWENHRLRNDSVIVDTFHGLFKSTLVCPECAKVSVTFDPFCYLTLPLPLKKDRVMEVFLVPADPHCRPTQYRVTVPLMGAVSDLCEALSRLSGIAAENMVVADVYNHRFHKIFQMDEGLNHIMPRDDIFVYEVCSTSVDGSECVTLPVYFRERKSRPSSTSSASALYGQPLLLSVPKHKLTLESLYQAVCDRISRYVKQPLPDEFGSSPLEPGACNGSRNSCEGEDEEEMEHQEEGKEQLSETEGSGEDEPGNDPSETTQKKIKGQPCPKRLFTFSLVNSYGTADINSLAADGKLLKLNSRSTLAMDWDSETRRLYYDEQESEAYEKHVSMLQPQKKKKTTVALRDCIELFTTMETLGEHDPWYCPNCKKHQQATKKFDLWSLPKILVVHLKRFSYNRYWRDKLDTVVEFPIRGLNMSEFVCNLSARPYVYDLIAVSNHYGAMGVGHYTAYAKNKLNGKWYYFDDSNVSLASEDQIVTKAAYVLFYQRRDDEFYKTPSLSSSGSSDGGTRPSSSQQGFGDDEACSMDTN
Summary of the method: as §1

Measured: log2 ratio of Biotin-Ahx-Ub-VS probe labelling

CCN(C(=O)CCl)C1CCCCC1
inactive: [1] -0.106 | [2] -0.191 | [3] 0.143 | [4] 0.059 | [5] 0.182
